Changes are numbered by the printed parent chain.
Key:
Test in all cases: PBM; 200 nM protein, PBS
Details in all cases: dsDNA, one strand shown
HOXB9 [1] = biological target: HOXB9 (Homo sapiens, UniProt P17482 171-250, T197M)
HOXC10 [2] = biological target: HOXC10 (Homo sapiens, UniProt Q9NYD6 254-340)
HOXB9 [3] = biological target: HOXB9 (Homo sapiens, UniProt P17482 171-250)
HOXC10 [4] = biological target: HOXC10 (Homo sapiens, UniProt Q9NYD6 254-340, K271E)
HOXB9 [5] = biological target: HOXB9 (Homo sapiens, UniProt P17482 171-250, R186Q)
NKX3-2 [6] = biological target: NKX3-2 (Homo sapiens, UniProt P78367 192-278, P234S)
NKX3-2 [7] = biological target: NKX3-2 (Homo sapiens, UniProt P78367 192-278)
HOXB6 [8] = biological target: HOXB6 (Homo sapiens, UniProt P17509 132-218, K202E)
MSX2 [9] = biological target: MSX2 (Homo sapiens, UniProt P35548 130-214, R199I)
MSX2 [10] = biological target: MSX2 (Homo sapiens, UniProt P35548 130-214)
MSX2 [11] = biological target: MSX2 (Homo sapiens, UniProt P35548 130-214, F161Y)
HOXB6 [12] = biological target: HOXB6 (Homo sapiens, UniProt P17509 132-218)
PRRX1 [13] = biological target: PRRX1 (Homo sapiens, UniProt P54821 80-166, F113S)
HOXD13 [14] = biological target: HOXD13 (Homo sapiens, UniProt P35453 263-343, T313R)
HOXD13 [15] = biological target: HOXD13 (Homo sapiens, UniProt P35453 263-343)
HOXD13 [16] = biological target: HOXD13 (Homo sapiens, UniProt P35453 263-343, T313A)
PRRX1 [17] = biological target: PRRX1 (Homo sapiens, UniProt P54821 80-166)
ALX3 [18] = biological target: ALX3 (Homo sapiens, UniProt O95076 139-225, N203Q)
PAX4 [19] = biological target: T1, PAX4 (Homo sapiens, UniProt O43316 9-242, F177V)
T1 sequence: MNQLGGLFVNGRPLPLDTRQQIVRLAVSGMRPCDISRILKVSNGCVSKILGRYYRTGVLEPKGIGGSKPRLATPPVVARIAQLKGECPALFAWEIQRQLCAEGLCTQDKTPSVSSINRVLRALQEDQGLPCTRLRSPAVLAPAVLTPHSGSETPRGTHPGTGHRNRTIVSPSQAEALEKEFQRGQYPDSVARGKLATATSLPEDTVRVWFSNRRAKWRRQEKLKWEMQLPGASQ

ALX3 [20] = biological target: ALX3 (Homo sapiens, UniProt O95076 139-225)
ALX3 [21] = biological target: ALX3 (Homo sapiens, UniProt O95076 139-225, L168Q)
ALX3 [22] = biological target: ALX3 (Homo sapiens, UniProt O95076 139-225, L168V)
ALX3 [23] = biological target: ALX3 (Homo sapiens, UniProt O95076 139-225, N203S)
HOXC9 [24] = biological target: HOXC9 (Homo sapiens, UniProt P31274 178-260, K195R)
HOXC9 [25] = biological target: HOXC9 (Homo sapiens, UniProt P31274 178-260)
HOXC9 [26] = biological target: HOXC9 (Homo sapiens, UniProt P31274 178-260, R193K)
HOXC9 [27] = biological target: HOXC9 (Homo sapiens, UniProt P31274 178-260, R222W)
ALX1 [28] = biological target: ALX1 (Homo sapiens, UniProt Q15699 118-204, L144V)
ALX1 [29] = biological target: ALX1 (Homo sapiens, UniProt Q15699 118-204, L144R)
ALX1 [30] = biological target: ALX1 (Homo sapiens, UniProt Q15699 118-204)
ALX4 [31] = biological target: ALX4 (Homo sapiens, UniProt Q9H161 200-286)
PAX4 [32] = biological target: T2, PAX4 (Homo sapiens, UniProt O43316 9-242, R200K)
T2 sequence: T1 sequence with V169F, R192K

PAX4 [33] = biological target: T3, PAX4 (Homo sapiens, UniProt O43316 9-242)
T3 sequence: T1 sequence with V169F

ALX4 [34] = biological target: ALX4 (Homo sapiens, UniProt Q9H161 200-286, Q225E)
PAX4 [35] = biological target: T4, PAX4 (Homo sapiens, UniProt O43316 9-242, R200Q)
T4 sequence: T1 sequence with V169F, R192Q

PAX4 [36] = biological target: T5, PAX4 (Homo sapiens, UniProt O43316 9-242, F177Y)
T5 sequence: T1 sequence with V169Y

HESX1 = HESX1 (Homo sapiens, UniProt Q9UBX0 95-180, F115L)
PAX4 [37] = biological target: T6, PAX4 (Homo sapiens, UniProt O43316 9-242, R227W)
T6 sequence: T1 sequence with V169F, R219W

Chain of HOXB9 (Homo sapiens, UniProt P17482 171-250) (P17482 171-250): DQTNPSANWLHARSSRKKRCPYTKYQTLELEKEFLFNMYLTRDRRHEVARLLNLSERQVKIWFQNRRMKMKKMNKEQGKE
Chain of HOXB6 (Homo sapiens, UniProt P17509 132-218, K202E) (P17509 132-218 K202E): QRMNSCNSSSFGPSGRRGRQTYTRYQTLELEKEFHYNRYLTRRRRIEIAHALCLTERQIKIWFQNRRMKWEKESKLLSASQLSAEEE
Chain of HOXC9 (Homo sapiens, UniProt P31274 178-260, R222W) (P31274 178-260 R222W): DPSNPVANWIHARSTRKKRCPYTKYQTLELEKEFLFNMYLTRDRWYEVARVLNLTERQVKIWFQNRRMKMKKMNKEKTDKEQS
Chain of HOXB9 (Homo sapiens, UniProt P17482 171-250, T197M) (P17482 171-250 T197M): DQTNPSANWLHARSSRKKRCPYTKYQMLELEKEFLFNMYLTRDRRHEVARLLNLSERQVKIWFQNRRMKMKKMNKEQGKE
Chain of HOXB9 (Homo sapiens, UniProt P17482 171-250, R186Q) (P17482 171-250 R186Q): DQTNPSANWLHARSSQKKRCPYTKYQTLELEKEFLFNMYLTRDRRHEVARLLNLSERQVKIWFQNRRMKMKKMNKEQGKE
Chain of HOXC9 (Homo sapiens, UniProt P31274 178-260, K195R) (P31274 178-260 K195R): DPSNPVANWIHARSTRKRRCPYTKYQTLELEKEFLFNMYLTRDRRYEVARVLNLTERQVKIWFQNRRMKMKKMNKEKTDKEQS
Chain of PRRX1 (Homo sapiens, UniProt P54821 80-166) (P54821 80-166): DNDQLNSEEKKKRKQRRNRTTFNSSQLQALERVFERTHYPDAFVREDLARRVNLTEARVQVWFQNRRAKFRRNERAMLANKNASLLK
Chain of ALX3 (Homo sapiens, UniProt O95076 139-225) (O95076 139-225): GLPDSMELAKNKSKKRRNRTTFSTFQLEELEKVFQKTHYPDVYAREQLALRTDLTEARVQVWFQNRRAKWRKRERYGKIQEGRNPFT
Chain of PRRX1 (Homo sapiens, UniProt P54821 80-166, F113S) (P54821 80-166 F113S): as the sequence (P54821 80-166) above, with F34S counted along it
Chain of HOXC9 (Homo sapiens, UniProt P31274 178-260, R193K) (P31274 178-260 R193K): as the sequence (P31274 178-260 R222W) above, with R16K, W45R counted along it
Chain of ALX1 (Homo sapiens, UniProt Q15699 118-204, L144V) (Q15699 118-204 L144V): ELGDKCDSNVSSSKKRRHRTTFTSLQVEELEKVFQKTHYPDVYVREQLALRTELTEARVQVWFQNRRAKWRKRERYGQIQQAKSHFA
Chain of ALX3 (Homo sapiens, UniProt O95076 139-225, N203S) (O95076 139-225 N203S): as the sequence (O95076 139-225) above, with N65S counted along it
Chain of MSX2 (Homo sapiens, UniProt P35548 130-214) (P35548 130-214): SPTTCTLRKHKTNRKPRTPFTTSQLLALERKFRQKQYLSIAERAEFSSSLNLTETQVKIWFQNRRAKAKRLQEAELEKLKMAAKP
Chain of HOXC10 (Homo sapiens, UniProt Q9NYD6 254-340) (Q9NYD6 254-340): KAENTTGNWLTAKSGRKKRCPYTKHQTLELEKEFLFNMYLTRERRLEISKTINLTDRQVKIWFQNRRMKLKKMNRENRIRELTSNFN
Chain of HOXC10 (Homo sapiens, UniProt Q9NYD6 254-340, K271E) (Q9NYD6 254-340 K271E): as the sequence (Q9NYD6 254-340) above, with K18E counted along it
Chain of ALX3 (Homo sapiens, UniProt O95076 139-225, N203Q) (O95076 139-225 N203Q): as the sequence (O95076 139-225) above, with N65Q counted along it
Chain of MSX2 (Homo sapiens, UniProt P35548 130-214, R199I) (P35548 130-214 R199I): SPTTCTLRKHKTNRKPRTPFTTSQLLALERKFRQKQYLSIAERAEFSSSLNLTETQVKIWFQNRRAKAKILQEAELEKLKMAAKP
Chain of ALX3 (Homo sapiens, UniProt O95076 139-225, L168Q) (O95076 139-225 L168Q): as the sequence (O95076 139-225) above, with L30Q counted along it
Chain of ALX3 (Homo sapiens, UniProt O95076 139-225, L168V) (O95076 139-225 L168V): as the sequence (O95076 139-225) above, with L30V counted along it
Chain of HOXC9 (Homo sapiens, UniProt P31274 178-260) (P31274 178-260): as the sequence (P31274 178-260 R222W) above, with W45R counted along it
Chain of MSX2 (Homo sapiens, UniProt P35548 130-214, F161Y) (P35548 130-214 F161Y): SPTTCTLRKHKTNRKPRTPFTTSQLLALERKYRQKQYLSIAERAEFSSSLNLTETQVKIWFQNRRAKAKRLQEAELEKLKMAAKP
Chain of HESX1 (Q9UBX0 95-180 F115L): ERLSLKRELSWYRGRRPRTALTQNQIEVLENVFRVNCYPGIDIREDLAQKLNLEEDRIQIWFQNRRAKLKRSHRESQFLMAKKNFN
Chain of HOXB6 (Homo sapiens, UniProt P17509 132-218) (P17509 132-218): as the sequence (P17509 132-218 K202E) above, with E71K counted along it
Chain of HOXD13 (Homo sapiens, UniProt P35453 263-343) (P35453 263-343): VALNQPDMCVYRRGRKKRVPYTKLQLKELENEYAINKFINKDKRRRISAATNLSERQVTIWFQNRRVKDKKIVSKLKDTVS
Chain of ALX1 (Homo sapiens, UniProt Q15699 118-204, L144R) (Q15699 118-204 L144R): as the sequence (Q15699 118-204 L144V) above, with V27R counted along it
Chain of NKX3-2 (Homo sapiens, UniProt P78367 192-278, P234S) (P78367 192-278 P234S): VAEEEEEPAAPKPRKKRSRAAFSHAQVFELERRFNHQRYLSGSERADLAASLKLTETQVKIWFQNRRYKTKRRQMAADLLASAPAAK
Chain of HOXD13 (Homo sapiens, UniProt P35453 263-343, T313R) (P35453 263-343 T313R): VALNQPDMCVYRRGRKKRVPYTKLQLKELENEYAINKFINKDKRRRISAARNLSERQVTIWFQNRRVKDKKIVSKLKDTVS
Chain of ALX4 (Homo sapiens, UniProt Q9H161 200-286, Q225E) (Q9H161 200-286 Q225E): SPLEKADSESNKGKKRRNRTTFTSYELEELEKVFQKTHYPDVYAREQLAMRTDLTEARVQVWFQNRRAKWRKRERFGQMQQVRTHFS
Chain of NKX3-2 (Homo sapiens, UniProt P78367 192-278) (P78367 192-278): as the sequence (P78367 192-278 P234S) above, with S43P counted along it
Chain of ALX1 (Homo sapiens, UniProt Q15699 118-204) (Q15699 118-204): as the sequence (Q15699 118-204 L144V) above, with V27L counted along it
Chain of HOXD13 (Homo sapiens, UniProt P35453 263-343, T313A) (P35453 263-343 T313A): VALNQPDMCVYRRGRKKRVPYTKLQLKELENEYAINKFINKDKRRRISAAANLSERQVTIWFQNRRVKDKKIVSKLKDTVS
Chain of ALX4 (Homo sapiens, UniProt Q9H161 200-286) (Q9H161 200-286): as the sequence (Q9H161 200-286 Q225E) above, with E26Q counted along it

GGCAGACC was tested, and the binding signal (HOXB9 [1]) was 8.55 upbm affinity estimate (log intensity, higher = more binding, comparable within an allelic series), the binding signal (HOXC10 [2]) was 10.1 upbm affinity estimate (log intensity, higher = more binding, comparable within an allelic series) and the binding signal (HOXB9 [3]) was 8.57 upbm affinity estimate (log intensity, higher = more binding, comparable within an allelic series). The binding signal (HOXC10 [4]) was 10.1 upbm affinity estimate (log intensity, higher = more binding, comparable within an allelic series), the binding signal (HOXB9 [5]) was 8.65 upbm affinity estimate (log intensity, higher = more binding, comparable within an allelic series) and the binding signal (NKX3-2 [6]) was 10.4 upbm affinity estimate (log intensity, higher = more binding, comparable within an allelic series). For the same sequence, the binding signal (NKX3-2 [7]) was 10.3 upbm affinity estimate (log intensity, higher = more binding, comparable within an allelic series).

CGTGAAGC was tested, and the binding signal (HOXB9 [1]) was 8.57 upbm affinity estimate (log intensity, higher = more binding, comparable within an allelic series), the binding signal (HOXC10 [2]) was 10 upbm affinity estimate (log intensity, higher = more binding, comparable within an allelic series) and the binding signal (HOXB6 [8]) was 9.08 upbm affinity estimate (log intensity, higher = more binding, comparable within an allelic series). For the same sequence, the binding signal (HOXB9 [3]) was 8.56 upbm affinity estimate (log intensity, higher = more binding, comparable within an allelic series), the binding signal (MSX2 [9]) was 9.57 upbm affinity estimate (log intensity, higher = more binding, comparable within an allelic series) and the binding signal (HOXC10 [4]) was 10 upbm affinity estimate (log intensity, higher = more binding, comparable within an allelic series). For the same sequence, the binding signal (MSX2 [10]) was 9.35 upbm affinity estimate (log intensity, higher = more binding, comparable within an allelic series), the binding signal (HOXB9 [5]) was 8.45 upbm affinity estimate (log intensity, higher = more binding, comparable within an allelic series) and the binding signal (MSX2 [11]) was 9.38 upbm affinity estimate (log intensity, higher = more binding, comparable within an allelic series). For the same sequence, the binding signal (HOXB6 [12]) was 8.9 upbm affinity estimate (log intensity, higher = more binding, comparable within an allelic series).

In the case of ACCGGCAG, the binding signal (HOXB9 [1]) is reported as 8.5 upbm affinity estimate (log intensity, higher = more binding, comparable within an allelic series), the binding signal (PRRX1 [13]) is reported as 9.27 upbm affinity estimate (log intensity, higher = more binding, comparable within an allelic series) and the binding signal (HOXB9 [3]) is reported as 8.43 upbm affinity estimate (log intensity, higher = more binding, comparable within an allelic series). The binding signal (MSX2 [9]) was 9.63 upbm affinity estimate (log intensity, higher = more binding, comparable within an allelic series), the binding signal (HOXD13 [14]) was 9.44 upbm affinity estimate (log intensity, higher = more binding, comparable within an allelic series) and the binding signal (HOXD13 [15]) was 9.57 upbm affinity estimate (log intensity, higher = more binding, comparable within an allelic series). For the same sequence, the binding signal (MSX2 [10]) was 9.62 upbm affinity estimate (log intensity, higher = more binding, comparable within an allelic series), the binding signal (HOXD13 [16]) was 9.67 upbm affinity estimate (log intensity, higher = more binding, comparable within an allelic series) and the binding signal (HOXB9 [5]) was 8.48 upbm affinity estimate (log intensity, higher = more binding, comparable within an allelic series). For the same sequence, the binding signal (MSX2 [11]) was 9.59 upbm affinity estimate (log intensity, higher = more binding, comparable within an allelic series) and the binding signal (PRRX1 [17]) was 9.41 upbm affinity estimate (log intensity, higher = more binding, comparable within an allelic series).

In the case of AATATAAT, the binding signal (HOXB9 [1]) is reported as 9.96 upbm affinity estimate (log intensity, higher = more binding, comparable within an allelic series), the binding signal (HOXB6 [8]) is reported as 10 upbm affinity estimate (log intensity, higher = more binding, comparable within an allelic series) and the binding signal (ALX3 [18]) is reported as 8.52 upbm affinity estimate (log intensity, higher = more binding, comparable within an allelic series). For the same sequence, the binding signal (PAX4 [19]) was 10.7 upbm affinity estimate (log intensity, higher = more binding, comparable within an allelic series), the binding signal (ALX3 [20]) was 11.4 upbm affinity estimate (log intensity, higher = more binding, comparable within an allelic series) and the binding signal (ALX3 [21]) was 9.35 upbm affinity estimate (log intensity, higher = more binding, comparable within an allelic series). The binding signal (ALX3 [22]) was 9.24 upbm affinity estimate (log intensity, higher = more binding, comparable within an allelic series) and the binding signal (ALX3 [23]) was 8.65 upbm affinity estimate (log intensity, higher = more binding, comparable within an allelic series).

In the case of ATAAAATG, the binding signal (HOXB9 [1]) is reported as 9.81 upbm affinity estimate (log intensity, higher = more binding, comparable within an allelic series), the binding signal (HOXC9 [24]) is reported as 12.5 upbm affinity estimate (log intensity, higher = more binding, comparable within an allelic series) and the binding signal (HOXB9 [3]) is reported as 11.7 upbm affinity estimate (log intensity, higher = more binding, comparable within an allelic series). For the same sequence, the binding signal (HOXC9 [25]) was 12.6 upbm affinity estimate (log intensity, higher = more binding, comparable within an allelic series), the binding signal (HOXC9 [26]) was 12.6 upbm affinity estimate (log intensity, higher = more binding, comparable within an allelic series) and the binding signal (HOXB9 [5]) was 11.6 upbm affinity estimate (log intensity, higher = more binding, comparable within an allelic series). For the same sequence, the binding signal (HOXC9 [27]) was 11 upbm affinity estimate (log intensity, higher = more binding, comparable within an allelic series).

In the case of CCCAGGCC, the binding signal (HOXB9 [1]) is reported as 8.39 upbm affinity estimate (log intensity, higher = more binding, comparable within an allelic series), the binding signal (HOXC9 [24]) is reported as 9.5 upbm affinity estimate (log intensity, higher = more binding, comparable within an allelic series) and the binding signal (HOXB9 [3]) is reported as 8.27 upbm affinity estimate (log intensity, higher = more binding, comparable within an allelic series). The binding signal (HOXC9 [25]) was 9.64 upbm affinity estimate (log intensity, higher = more binding, comparable within an allelic series), the binding signal (ALX1 [28]) was 6.55 upbm affinity estimate (log intensity, higher = more binding, comparable within an allelic series) and the binding signal (HOXC9 [26]) was 9.51 upbm affinity estimate (log intensity, higher = more binding, comparable within an allelic series). For the same sequence, the binding signal (ALX1 [29]) was 6.47 upbm affinity estimate (log intensity, higher = more binding, comparable within an allelic series), the binding signal (HOXB9 [5]) was 8.29 upbm affinity estimate (log intensity, higher = more binding, comparable within an allelic series) and the binding signal (HOXC9 [27]) was 9.62 upbm affinity estimate (log intensity, higher = more binding, comparable within an allelic series). The binding signal (ALX1 [30]) was 6.28 upbm affinity estimate (log intensity, higher = more binding, comparable within an allelic series).

In the case of ATAAATTA, the binding signal (HOXB9 [1]) is reported as 9.96 upbm affinity estimate (log intensity, higher = more binding, comparable within an allelic series), the binding signal (ALX4 [31]) is reported as 13.6 upbm affinity estimate (log intensity, higher = more binding, comparable within an allelic series) and the binding signal (PAX4 [32]) is reported as 11.7 upbm affinity estimate (log intensity, higher = more binding, comparable within an allelic series). The binding signal (PRRX1 [13]) was 11.2 upbm affinity estimate (log intensity, higher = more binding, comparable within an allelic series), the binding signal (PAX4 [33]) was 12.2 upbm affinity estimate (log intensity, higher = more binding, comparable within an allelic series) and the binding signal (HOXB6 [8]) was 10 upbm affinity estimate (log intensity, higher = more binding, comparable within an allelic series). The binding signal (ALX4 [34]) was 12.6 upbm affinity estimate (log intensity, higher = more binding, comparable within an allelic series), the binding signal (ALX1 [28]) was 11.4 upbm affinity estimate (log intensity, higher = more binding, comparable within an allelic series) and the binding signal (ALX3 [18]) was 8.61 upbm affinity estimate (log intensity, higher = more binding, comparable within an allelic series). The binding signal (PAX4 [35]) was 11.8 upbm affinity estimate (log intensity, higher = more binding, comparable within an allelic series), the binding signal (PAX4 [19]) was 10.7 upbm affinity estimate (log intensity, higher = more binding, comparable within an allelic series) and the binding signal (ALX3 [20]) was 12.3 upbm affinity estimate (log intensity, higher = more binding, comparable within an allelic series). For the same sequence, the binding signal (PAX4 [36]) was 11 upbm affinity estimate (log intensity, higher = more binding, comparable within an allelic series), the binding signal (ALX3 [21]) was 10.2 upbm affinity estimate (log intensity, higher = more binding, comparable within an allelic series) and the binding signal (HOXC9 [27]) was 11 upbm affinity estimate (log intensity, higher = more binding, comparable within an allelic series). The binding signal (ALX3 [22]) was 9.72 upbm affinity estimate (log intensity, higher = more binding, comparable within an allelic series), the binding signal (HESX1) was 7.82 upbm affinity estimate (log intensity, higher = more binding, comparable within an allelic series) and the binding signal (PAX4 [37]) was 11 upbm affinity estimate (log intensity, higher = more binding, comparable within an allelic series). The binding signal (ALX3 [23]) was 8.71 upbm affinity estimate (log intensity, higher = more binding, comparable within an allelic series) and the binding signal (PRRX1 [17]) was 13.3 upbm affinity estimate (log intensity, higher = more binding, comparable within an allelic series).
